The structures appear in SMILES notation.

For this assay, the system named is Vero E6 infected with SARS-CoV-2. Put plainly: inhibition of SARS-CoV-2 cytopathic effect; higher = more antiviral protection, active = above 15. Conditions: 833.33 nM; 48 h. On the technique in general: Cytopathic effects are the visible damage that an infection or toxin causes in cultured cells.
Turning to `O=C(O)c1ccccc1-c1ccc(C(F)(F)F)cc1` [xenalipin], the “inhibition of SARS-CoV-2 cytopathic effect” value (shortened to “inhibition”) was 4.27% (inactive). In the case of `Oc1cc2c(cc1O)[C@H](Cc1cccc3ccccc13)NCC2` it was -0.78% (inactive); in that of `CCOC(=S)SSC(=S)OCC` [dixanthogen], -0.83% (inactive); in that of `C=CCNc1c(O)cc2c(O)c1C[C@@H](C)C[C@H](OC)[C@H](O)[C@@H](C)/C=C(\C)[C@H](OC(N)=O)[C@@H](OC)/C=C\C=C(/C)C(=O)N2` [retaspimycin], 5.56% (inactive). `C=C[C@@H]1C[C@]1(NC(=O)[C@@H]1C[C@@H](Oc2ncc(OC)c3ccc(Cl)cc23)CN1C(=O)[C@@H](NC(=O)OC(C)(C)C)C(C)(C)C)C(=O)NS(=O)(=O)C1CC1` [asunaprevir]: the “inhibition” value is 2.81% (inactive). In the case of `O=C(Nc1ccccc1C(=O)Nc1ccc(CCO)cc1)c1ccc([N+](=O)[O-])cc1` it was -1.34% (inactive); in that of `Nc1ccc(S(=O)(=O)Nc2ccnn2-c2ccccc2)cc1` [sulfaphenazole], 2.18% (inactive). In the case of `CO/N=C(\C(=O)N[C@@H]1C(=O)N2C(C(=O)O)=C(CSc3nc(C)c(CC(=O)O)s3)CS[C@H]12)c1csc(N)n1` [cefodizime] it was -0.21% (inactive). For the compound `C[C@H](CCC(=O)O)[C@H]1CC[C@H]2[C@@H]3C[C@H](O)[C@@H]4C[C@H](O)CC[C@]4(C)[C@H]3CC[C@]12C` [Hyodeoxycholic acid (HDCA)], the “inhibition” value was 2.52% (inactive). With `CC1=C(/C=C/C(=C/C=C/C(C)=C/C(=O)O)c2ccc(C)cc2)C(C)(C)CCC1`, the “inhibition” value is 1.71% (inactive). In the case of `NC(N)=Nc1nc(CSCC/C(N)=N/S(N)(=O)=O)cs1` [Famotidine], the “inhibition” value was -0.03% (inactive).

Turning to `Cc1cc(-c2nc(C(=O)Nc3cn(C4CCOCC4)nc3C(N)=O)co2)ccn1`, the “inhibition” value is -4.01% (inactive).

As to `COc1ccc(-c2cc(C(F)F)nn2-c2ccc(S(N)(=O)=O)cc2)cc1F` [deracoxib], the “inhibition” value was 2.29% (inactive).

Take `CSC[C@H](N)C(=O)O` [S-methylcysteine]: the “inhibition” value was -0.82% (inactive).

With `CS(=O)(=O)c1ccc([C@@H](O)[C@@H](CF)NC(=O)C(Cl)Cl)cc1` [florfenicol], the “inhibition” value is 0.63% (inactive). As for `CC1(C)CCC(C)(C)c2cc(Cn3cccn3)c(/C=C/c3ccc(C(=O)O)cc3)cc21` [palovarotene], the “inhibition” value is 0.58% (inactive). Next, `O=C(O)[C@H](Cc1c[nH]c2ccccc12)N1C(=O)c2ccccc2C1=O`: -0.14% (inactive); `Cc1cc(C(=O)Nc2nc3cccc(Cl)c3n2[C@@H]2CCCCN(C(=O)/C=C/CN(C)C)C2)ccn1`: -8.44% (inactive); `N[C@H]1CC[C@H](N[C@@H]2C[C@H]2c2ccccc2)CC1`: 1.11% (inactive). In the case of `CNC(=O)[C@@H](NC(=O)[C@H](CC(C)C)[C@H](O)C(=O)NO)C(C)(C)C` [marimastat] it was -6.93% (inactive); in that of `CC(=O)N[C@@H](CC(=O)O)C(=O)N[C@@H](CCC(=O)O)C(=O)O` [spaglumic-acid], -1.39% (inactive). Next, `C=CC(=O)c1ccc2ccccc2c1` [JAK3-inhibitor-V]: -2.88% (inactive). Take `Nc1nc(N)nc(-c2cc(Cl)ccc2Cl)n1` [irsogladine]: the “inhibition” value is 1.79% (inactive). In the case of `S=C=Nc1ccc(N=C=S)cc1` [bitoscanate] it was 0.38% (inactive); in that of `COc1ccc(-c2oc3c(CC=C(C)C)c(O)cc(O)c3c(=O)c2O)cc1` [icaritin], -0.36% (inactive); in that of `C[C@@H]1CN(c2c(F)c(N)c3c(=O)c(C(=O)O)cn(C4CC4)c3c2F)C[C@H](C)N1` [sparfloxacin], -1.72% (inactive). As for `CN(C)c1cccc(-c2c3c(=O)n(-c4ccccc4Cl)[nH]c3cc(=O)n2C)c1`, the “inhibition” value was -1.67% (inactive).

For `Cc1ncc(CSSCc2cnc(C)c(O)c2CO)c(CO)c1O` [pyritinol], the “inhibition” value is 1.42% (inactive). Regarding `CCCN(CCC)[C@H]1CCc2ccc(O)cc2C1` [7-hydroxy-DPAT], the “inhibition” value was -0.29% (inactive). In the case of `CN(C)Cc1c(C(=O)NCCOc2ccc(C(=O)NO)cc2)oc2ccccc12` it was -15.5% (inactive); in that of `CCn1c(-c2nonc2N)nc2cncc(C(=O)N3CC[C@H](N)C3)c21`, -3.28% (inactive); in that of `CC1(C)OC[C@@H](COC(=O)CCc2ccc(OC[C@@H](O)CNCCNC(=O)N3CCOCC3)cc2)O1` [landiolol], -1.43% (inactive). Next, `C[C@@H](NC(=O)c1ncnc(N)c1Cl)c1ncc(C(=O)Nc2cc(C(F)(F)F)c(Cl)cn2)s1`: 4.42% (inactive); `CN(C)CCNc1nc2cc(O)ccc2c2c1C(=O)c1ccccc1-2`: -7.91% (inactive); `CC(C)(O)CC(=O)O` [beta-hydroxy-beta-methylbutyrate]: -3.9% (inactive). In the case of `CNCc1ccc(C)c(NC(=O)c2ccc(Nc3nc(-c4ccccc4)c4ccccc4n3)cc2)c1`, the “inhibition” value is -1.96% (inactive). Consider `CCc1cc(O)c(Oc2ccc(C(N)=O)cc2F)cc1F`, for which the “inhibition” value is -0.53% (inactive). Next, `Nc1ccccc1S(N)(=O)=O` [2-aminobenzenesulfonamide]: 3.53% (inactive); `Cc1ccc(S(=O)(=O)Cc2nc(-c3ccc(C(=O)NCc4cccnc4)cc3)oc2C)cc1`: -19.2% (inactive).
